GPR151 ag = activators of human GPR151; Q8TDV0; PathHunter beta-arrestin GPR151 cells, luminescence; activation, % at 11.2 µM; actives 1% (n = 650,000); in the data active = activation above about 4.9%;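 also: 0% = median of compound wells and 100% = cells with positive control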
MITF inh = human MITF inhibition, primary screen; AlphaScreen MITF homodimerization, bead proximity signal; AID 1259374; actives 0.91% (n = 650,000); inhibition, % at 2.6 µM; in the data active = inhibition above about 50%;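 also: 0% = vehicle wells with protein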
Target sequence (O75030 whole entry, looked up): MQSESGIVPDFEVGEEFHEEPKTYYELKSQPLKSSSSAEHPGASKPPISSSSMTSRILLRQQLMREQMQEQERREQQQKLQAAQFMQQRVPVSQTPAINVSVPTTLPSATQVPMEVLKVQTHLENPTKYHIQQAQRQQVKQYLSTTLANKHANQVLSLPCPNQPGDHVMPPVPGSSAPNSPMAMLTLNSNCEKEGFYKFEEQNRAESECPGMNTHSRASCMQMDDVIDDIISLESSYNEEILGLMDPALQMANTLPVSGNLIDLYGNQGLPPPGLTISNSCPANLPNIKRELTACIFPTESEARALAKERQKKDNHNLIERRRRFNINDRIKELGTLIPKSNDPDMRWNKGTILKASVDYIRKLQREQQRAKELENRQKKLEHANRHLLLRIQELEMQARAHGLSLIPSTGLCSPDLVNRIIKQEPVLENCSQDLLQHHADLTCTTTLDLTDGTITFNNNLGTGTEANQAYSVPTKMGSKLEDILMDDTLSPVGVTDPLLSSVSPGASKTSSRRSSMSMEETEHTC
TEAD-YAP inh = TEAD-YAP interaction inhibition; HEK-TIYL cells, TEAD-Gal4/YAP UAS-luciferase luminescence; inhibition, % at 9.12 µM; actives 1.4% (n = 640,000); AID 1259422; in the data active = inhibition above about 32%;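 also: 0% = median of test compound wells and 100% = reference inhibitor wells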
FBW7 act = human FBW7 E3 ligase activation, primary screen | actives 0.13% (n = 650,000) | AID 1259310 | AlphaScreen FBW7–phospho-cyclin E peptide binding, activator screen | normalized activity (activation), % at 26.1 µM; in the data active = normalized activity above about 1.9%;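 also: purified mutant Fbw7 with reduced substrate affinity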
GPR151 conf act = confirmation of human GPR151 activators; shares compounds with GPR151 ag; GPR151 PathHunter beta-arrestin cells, luminescence, 90 min; % of EA-reagent control over plate median; AID 1508609; 6,700 tested, under 10 active; activation, % at 11.2 µM;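 active = mean percent activation across replicates above the confirmation screen cutoff of 4.91%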
GPR119 counter = counter-screen for GPR151 activators: effect on human GPR119; shares compounds with GPR151 ag; GPR119 PathHunter beta-arrestin cells, luminescence, 90 min; 0 = compound-well median, 100 = enzyme-acceptor control; activation, % at 11.2 µM; actives 0.3% (n = 6,700);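 active = mean percent activation in the counterscreen above 29.09%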;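 also: counterscreen on off-target GPR119 to flag nonselective hits from the GPR151 activator screen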
* = called active by the depositor; / = not tested or not shown. Shown are actives, neighbours in structure and some others; about 3.5% of the full set was active somewhere.

SMILES	GPR151 ag	MITF inh	TEAD-YAP inh	FBW7 act	GPR151 conf act	GPR119 counter
COc1cc(OC)c(C2CC(=O)NC3=C2C(=O)CCC3)cc1OC (stereo not drawn)	-0.4	14.3	8.5	0.2	/	/
Fc1ccc2c(c1)nc(NC1CCCCC1)c1nccn12	5.1*	-0.4	2.5	0.0	-0.6	-1.6
CC(C)(C)C(=O)C1C(c2ccc(Br)cc2)C(C#N)(C#N)C2C=Cc3ccccc3N12 (stereo not drawn)	0.9	-3.5	2.0	0.1	/	/
COc1ccc(NC(=O)CS(=O)CC(=O)Nc2cccc3cccnc23)cc1 (stereo not drawn)	0.5	-4.7	2.0	-0.1	/	/
COc1cccc(OC)c1C(=O)Nc1ccccc1I	-1.6	14.1	13.9	0.2	/	/
CCCNC(=O)c1cc(Nc2cccc(N(C)C)c2)nc2ccccc12	-1.6	-6.8	3.6	-0.1	/	/
COc1ccccc1/C=C/CN1CCNC(=O)C1CC(=O)NC1CCOCC1 (stereo not drawn)	4.9*	-6.4	6.8	-0.2	-0.7	-11.1
CC1(C)CC2CC(C)(CN2CC(O)COc2ccccc2)C1 (stereo not drawn)	-2.0	19.5	-9.7	0.0	/	/
CC(C)CC(=O)Nc1nn2c(-c3cccs3)nnc2s1	5.5*	-0.3	-8.3	-0.1	-0.1	-5.5
COc1ccc(C2C(C(C)=O)=C(C)N=c3s/c(=C\c4cccnc4)c(=O)n32)c(OC)c1 (stereo not drawn)	7.1*	10.5	-0.9	0.2	-0.7	4.4
COc1cc(Br)cc(/C=N/NC(=O)c2ccccc2Br)c1O	0.6	38.0	3.1	-0.1	/	/
Cc1ccc(-c2csc(/C(C#N)=C/Nc3ccc(S(=O)(=O)NC(N)=O)cc3)n2)cc1	0.0	8.1	-1.1	0.1	/	/
OC(CNC1CCCC1)COc1ccc(OCC(O)CNC2CCCC2)cc1 (stereo not drawn)	3.0	5.1	8.5	-0.1	/	/
COc1ccc(-c2noc(N3CCCC(C(=O)NC4CCCc5ccccc54)C3)n2)cc1 (stereo not drawn)	5.6*	-2.6	6.8	0.0	0.7	-1.5
CC(C)[C@H](NC(N)=O)C(=O)Nc1ccc(I)cc1	5.9*	6.3	1.1	-0.1	1.7	11.9
O=C(O)c1ccc(C(=O)O)c(-c2ccccc2)c1	0.3	8.2	2.9	0.0	/	/
CCc1cccc(CC)c1NC(=O)C1CC(=O)N(c2ccccc2OC)C1 (stereo not drawn)	8.6*	-1.2	-3.9	-0.1	0.4	11.5
CN1CCN(Cc2ccc(-c3ccccc3Cl)o2)CC1CCO (stereo not drawn)	13.7*	-1.3	-12.2	-0.1	-0.2	3.6
CC(C)CNC(=O)NC(=O)COC(=O)c1ccccc1N=Nc1ccc(O)cc1	5.9*	14.7	4.5	0.6	1.0	6.3
COc1ccccc1C(=O)Nc1ccc2oc(-c3ccc(C(C)(C)C)cc3)nc2c1	6.2*	9.5	5.3	0.0	0.9	-2.2
COc1ccccc1NC(=O)CN(c1ccccc1OC)S(C)(=O)=O	-0.9	-0.1	5.2	0.0	/	/
CCOc1ccc2cc(C#N)c(SCC(=O)NC(C)(C)C)nc2c1	7.0*	-0.9	-2.4	0.0	-0.1	5.5
Cc1cc([N+](=O)[O-])ccc1-c1ccc(C(=O)NC(C)(C)C)o1	7.7*	16.9	-6.2	0.1	-0.3	-3.2
Cc1cc2nc(-c3cccc(NC(=O)C(C)C)c3C)oc2cc1C	0.7	-11.5	0.4	-0.1	/	/
Cc1ccc(-c2c(C#N)c(N)n(N)c(=O)c2C#N)c(C)c1	-0.2	-1.1	3.0	-0.1	/	/
SMILES	GPR151 ag	MITF inh	TEAD-YAP inh	FBW7 act	GPR151 conf act	GPR119 counter
c1ccc(CN2CCN(Cc3nnnn3Cc3cccs3)CC2)cc1	5.9*	10.1	2.4	0.2	0.2	-3.1
Cn1c(=O)c2c(ncn2CC(=O)N/N=C/c2cccc(F)c2)n(C)c1=O	5.6*	-2.3	-3.6	-0.1	-0.2	-5.8
O=c1oc2cc(O)ccc2cc1-c1nc(-c2ccccc2)cs1	-1.0	4.5	-1.2	0.4	/	/
CC(C)(C)c1ccc(C(=O)Nc2ncc(S(=O)(=O)c3ccc([N+](=O)[O-])cc3)s2)cc1	-1.6	8.1	0.7	0.1	/	/
COc1ccc(NC(=O)NCc2noc3ccccc23)c(OC)c1	0.9	-6.0	2.9	-0.2	/	/
CCOc1ccc(C(C)NC(=O)c2ccc(OC)cc2)cc1 (stereo not drawn)	6.2*	13.6	5.4	0.0	0.9	10.3
N#Cc1ccc(C(=O)Nc2nnc(-c3ccccn3)o2)cc1	-9.5	24.2	-9.8	-0.2	/	/
O=C(Nc1c2c(nn1-c1ccc(Cl)cc1)CSC2)c1ccc(Cl)cc1	7.7*	8.4	-15.0	0.1	-1.2	-12.8
Cc1cc(C)n(Cc2cccc(C(=O)N/N=C/c3ccc(O)cc3O)c2)n1	0.0	21.6	18.2	-0.8	/	/
S=C(Nc1ccc2c(c1)OCO2)Nc1cnccn1	5.6*	9.2	-24.8	-0.1	0.6	-0.2
Cc1cc(C(C#N)c2ccc(Cl)cc2Cl)n2ncnc2n1 (stereo not drawn)	-0.6	13.8	6.9	0.4	/	/
CCc1c(C(=O)c2ccc(Cl)cc2)oc2ccc3c(C)cc(=O)oc3c12	-1.9	28.1	-6.3	1.2	/	/
Cc1nnc(NC(=O)C(C)N2CCCC2)s1 (stereo not drawn)	13.7*	42.6	-3.2	0.1	0.8	9.9
O=c1[nH]c2ncc(-c3ccco3)nc2n1Cc1ccccn1	1.6	22.2	4.8	0.5	/	/
Cc1cc(CC(=N)N)c(C)cc1CC(=N)N	5.4*	6.1	-4.7	0.0	-1.4	-12.3
O=C(NC1CCSC1=O)C1CN(C(=O)c2ccc(F)c(F)c2)C1 (stereo not drawn)	8.2*	-0.7	0.7	0.1	0.1	-4.4
Cc1ccnc(NC(=O)C2CC=CCC2C(=O)O)c1 (stereo not drawn)	6.3*	14.0	-5.2	-0.1	0.3	-3.6
Cc1c(Cl)cccc1N(CC(=O)Nc1ccc(F)c(Cl)c1)S(C)(=O)=O	5.5*	-9.7	5.0	-0.2	1.6	-1.8
O=C1CCCN1CCCNc1nc(NCc2cccc(C(F)(F)F)c2)c2ncn(C3CCCCC3)c2n1	5.9*	8.0	-11.0	0.1	0.6	0.7
CC1Cc2ccccc2N1C(=O)CSc1nnc(-c2ccccc2)n1C (stereo not drawn)	-1.2	-15.3	1.4	0.2	/	/
Fc1ccc(-n2ncc3c(NC4CCCC4)ncnc32)cc1	-0.1	-6.2	-21.9	-0.1	/	/
CCOC(=O)c1sc2nc(SCc3cc(F)cc4c3OCOC4)n(Cc3ccccc3OC)c(=O)c2c1C	0.3	-3.6	-5.8	-0.2	/	/
CS(=O)(=O)N1CCN(c2ccccc2NC(=O)c2ccc(-c3ccccc3)cc2)CC1	0.6	-10.5	-2.4	-0.2	/	/
COCCCNC(=O)c1cc2sccc2n1CC(=O)c1ccccc1	0.0	5.5	2.4	0.2	/	/
Clc1nn2cnnc2c2ccccc12	6.9*	0.5	-1.5	0.0	0.1	-6.5

Compound activity (PubChem)
